# From PubChem BioAssay AID624417 (National Center for Advancing Translational Sciences (NCATS), 2012)
# About 6,400 (1.6%) of roughly 410,000 compounds were called active. About 20% were inconclusive and are not listed. For the sample, actives were picked, then their nearest neighbours and some compounds at random. Unmarked numbers belong to inactive results. Calls come from the whole dose curve; as a rule, active = well fitted inhibition curve with a large enough effect; inconclusive = small, poorly fitted or top-dose-only effect; inactive = no such curve, though single readings can be large or run the other way.
# Target: Glucagon-like peptide 1 receptor (Homo sapiens) (UniProt P43220)
# Assay: qHTS of GLP-1 Receptor Inverse Agonists (Inhibition Mode); note: nearly all actives have a fitted effect of over 55% in size
# Details: HEK293 GLP-1R CRE-luciferase, luminescence, 24 h, GLP-1R form is constitutively active; series mostly up to 38.3 µM; activity change, negative = inhibition: at the top concentration
# Excerpt: The overall goal of this project was to develop a novel assay for discovering small molecule ligands for class B1 G protein-coupled receptors (GPCRs). Very few agonists (or inverse agonists in inhibition mode) with generally weak activity for this entire group of physiologically important receptors are known to date. To establish proof-of-principle that this critical bottleneck can be overcome with a suitable screening approach, our studies focused on the class B1 receptor for glucagon-like peptide-1 (GLP-1R), a potential therapeutic target for diabetes and neurodegenerative disease. The assay was developed using a cell-based functional readout. Toward this goal, stably transfected HEK293 cell clones were established that co-express (i) a cAMP-responsive luciferase reporter gene, and (ii) constitutively active GLP-1R that upon ligand interaction inhibit (inverse agonists) the luciferase activity. In addition, two control cell lines were developed: (i) one that express only the cAMP-responsive reporter gene to enable initial exclusion of GLP-1R independent effects of candidate probes; and (ii) one with the reported gene cloned with another constitutively active orphan receptor GPR119 to enable exclusion of GLP-1R independent inhibitor effects of candidate inverse agonists. To that end, this assay was optimized for 1536-well format and screened against the MLSMR. […] NIH Molecular Libraries Probe Production Network [MLPCN] NIH Chemical Genomics Center [NCGC] Grant: NS064851 PI Name: Martin Beinborn, Tufts Medical Center
# Six ul of cell suspension (200 cells/uL in DMEM + 10% Nu serum + 1% pen-strep) is dispensed in a white solid 1536-well plate. The plates are incubated for 12 hours at 37 deg C at 5% CO2 followed by addition of 23 nL compounds. After 24 hr incubation at 37 deg C and 5% CO2, 3 uL of luciferase assay detection reagent is added. A luminescence read is obtained on the PerkinElmer Viewlux after 12 min incubation at room temperature.
# % is set by controls: 0 for no effect and ±100 for the full control effect; potency is the fitted concentration of half-maximal effect.
# Glucagon-like peptide 1 receptor (Homo sapiens), sequence (P43220 whole entry, looked up): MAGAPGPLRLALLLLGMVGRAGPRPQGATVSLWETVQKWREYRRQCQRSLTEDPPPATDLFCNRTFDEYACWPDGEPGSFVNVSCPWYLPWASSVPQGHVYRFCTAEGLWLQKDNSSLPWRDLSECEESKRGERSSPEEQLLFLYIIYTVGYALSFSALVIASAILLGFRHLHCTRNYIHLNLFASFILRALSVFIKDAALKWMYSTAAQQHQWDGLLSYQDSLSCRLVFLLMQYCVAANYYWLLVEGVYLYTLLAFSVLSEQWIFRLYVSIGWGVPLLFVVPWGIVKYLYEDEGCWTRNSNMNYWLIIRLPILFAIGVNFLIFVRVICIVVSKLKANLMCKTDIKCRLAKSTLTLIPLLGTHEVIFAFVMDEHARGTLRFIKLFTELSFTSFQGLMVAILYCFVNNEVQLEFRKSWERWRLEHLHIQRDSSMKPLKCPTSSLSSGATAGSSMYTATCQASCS
SMILES,"activity change, negative = inhibition [%]",Potency
CCN(CC)C(=O)C1=C(C)N(Cc2ccc(OC)cc2)C(=O)C(CC(=O)NCc2ccco2)C1 (stereo not drawn),-10.6,
O=C1CCNCCN1[C@H](CO)Cc1ccccc1,11.1,
O=C(OCC(=O)N1CCCCCC1)c1cccc(Cl)c1Cl,-32.7,
Cc1cccc(-c2cnc(C(O)c3cc(C)cc(C)c3)[nH]2)c1 (stereo not drawn),5.04,
Nc1cc(=O)c2[nH]cnc2[nH]1,2.06,
CCc1nc2ccc(C(=O)N3CCC(O)(Cc4ccccc4)CC3)cn2c1N(C)C(=O)Cc1ccccc1,-20,
O=C(NC1CCCC1)C1c2ccccc2OCC(=O)N1Cc1ccccc1 (stereo not drawn),1.36,
CC1(C(=O)NCc2ccc3c(c2)OCO3)CCN1C(=O)Cc1cccs1 (stereo not drawn),13.1,
CCCNC(=S)N1CCC(NC(=O)c2ccc(OC)cc2)CC1,2.99,
Cc1ccc(NC(=S)N(CCCN2CCCC2)Cc2cccn2Cc2ccc(Cl)cc2)cc1,,2.24 µM (active)
CN1OC[C@@H]2CN(C(=O)c3cccnc3)[C@H](c3ccc(N4CCCCC4)cc3)C[C@@H]21,22.9,
CC(C)Nc1nc(N(c2ccccc2)c2ccccc2)nc(-n2ccnc2)n1,0.283,
CNC(=O)C[C@H]1C(=O)N(Cc2ccccc2)C[C@@H]1CSC,3.07,
Cc1cc(C)cc(C(=O)NCCN2CCOCC2)c1,4.45,
CCOc1ccc(N(Cc2ccccc2)C(=O)c2nc(SCC)ncc2Cl)cc1,,5.62 µM (active)
CCOC(=O)c1c(NC(=O)COC(=O)c2ccc(S(=O)(=O)C(F)F)cc2)sc(C(=O)N(C)C)c1C,12.2,
Cc1ccc2nc(CNC(=O)c3ccccc3)[nH]c2c1,-8.76,
COc1ccc(NC(=O)c2c(C)oc3c2CCCC3)cc1,0,
COc1ccccc1NC(=O)CC(NCCN(C)C)C(=O)O (stereo not drawn),3.36,
Cc1ccc(CN(CC(=O)NC2CCCCC2)C(=O)c2csnn2)cc1,-22.4,
O=C(CN1CCCCCC1)Nc1ccc(Cl)cc1F,-19.6,
Cc1ccc(-c2c(N)nc3ncccn23)cc1,8.12,
CCOC(=O)C1CCCN(C(=O)c2cc(-c3cccs3)oc2C)CC1 (stereo not drawn),-20.4,
COc1ccc(N2CCN(C(=O)CCc3nc(-c4ccc(C)cc4)no3)CC2)cc1,-9.69,
CCc1nc2c(OCCOc3ccccc3)cccn2c1N(C)C(=O)c1ccccc1F,-23.8,
O=c1[nH]n(-c2ccc([N+](=O)[O-])cc2)c(=O)c2ccccc12,,5.01 µM (active)
Clc1nc(NC2CCCC2)nc(N2CCOCC2)n1,30.6,
COc1ccc(NC(=O)CSc2nnnn2-c2cccc(OC)c2)cc1,6.73,
